Shown are actives, neighbours in structure and some others; about 21% of the full set was active somewhere.
TDP1 cell CPT: qHTS for Inhibitors of human tyrosyl-DNA phosphodiesterase 1 (TDP1): qHTS in cells in presence of CPT | AID 686979, 2013 | Potency, µM (highest dose often 46.2 µM), inactives show at the highest dose activity change, negative = growth inhibition, hits mostly inhibitors | chicken DT40 Tdp1-/-;hTDP1 cells + 20 nM CPT, ATP luminescence, 48 h | hit rate 12% among 420,000; note: potency is the fitted concentration of half-maximal effect; nearly all actives have a fitted effect of over 55% in size
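Cell growth measured by CellTiter-Glo luminescence after a minimum 48 h, 37 C compound exposure with 20 nM CPT in Tdp1-knockout DT40 cells stably expressing hTDP1, seeded 400/well; qHTS titration format.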
IL-1B inflam inh: qHTS for Inhibitors of Inflammasome Signaling: IL-1-beta AlphaLISA Primary Screen | THP-1 LPS/ATP IL-1B secretion, AlphaLISA, 16 h; active compounds read low | activity change, % at 57.5 µM | hit rate 4.7% among 360,000; in the data active = activity change below about -50%; inconclusive = mostly about -30% to -49%
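Secreted IL-1B measured by AlphaLISA bead assay after 16 h compound exposure of THP-1 cells; compounds (final up to 57.5 uM) added 1 h before LPS (250 ng/mL) and ATP (1.25 mM) stimulation; lower signal means less secretion.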
ELG1 repair inh: qHTS screen for small molecules that inhibit ELG1-dependent DNA repair in human embryonic kidney (HEK293T) cells expressing luciferase-tagged ELG1; HEK293T ELG1-luciferase reporter, luminescence, 16 h; DNA damage induced by 5-fluorouridine; Potency, µM (series often up to 46.1 µM), for inactives: at the top dose activity change, negative = inhibition, usual class: inhibitors; hit rate 2.3% among 330,000; note: potency is the fitted concentration of half-maximal effect; nearly all actives have a fitted effect of over 55% in size
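5-Fluorouridine DNA damage + compound/DMSO, 2,000 cells/well, 16 h, 37 °C/5% CO2. ONE-Glo, 30 min RT, luminescence. Readout = decrease in reporter signal.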
VP16 counter: VP16 counterscreen qHTS for inhibitors of ROR gamma transcriptional activity; hit rate 3.5% among 310,000; Drosophila S2 Gal4-VP16 UAS-luciferase, luminescence, 20 h; Potency, µM (highest dose often 53.6 µM), for inactives: at the highest dose activity, negative = inhibition, most hits filed as inhibitors;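 note: Gal4-VP16 expression switched on by copper sulfate through the metallothionein promoter; potency is the fitted concentration of half-maximal effect; nearly all actives have a fitted effect of over 50% in size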
DT40 TDP1 no CPT: qHTS for Inhibitors of human tyrosyl-DNA phosphodiesterase 1 (TDP1): qHTS in cells in absence of CPT; DT40 Tdp1-/- hTDP1 cells, no CPT, ATP luminescence, 48 h; Potency, µM (series often up to 46.2 µM), without a hit: at the highest dose activity change, negative = growth inhibition, most hits filed as inhibitors; hit rate 15% among 420,000; note: potency is the fitted concentration of half-maximal effect; nearly all actives have a fitted effect of over 55% in size
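Luminescent ATP content (CellTiter-Glo) served as the growth readout. Knockout chicken DT40 cells expressing human TDP1 were exposed to compounds without camptothecin for a minimum 48 hr at 37 °C.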
RORgamma inh: qHTS for inhibitors of ROR gamma transcriptional activity. Nuclear receptor ROR-gamma (Mus musculus), P51450. AID 2551, 2010. hit rate 5.4% among 310,000. Potency, µM (top dose mostly 53.6 µM), inactives show at the highest dose activity change, negative = inhibition, most hits filed as inhibitors. Drosophila S2 Gal4-RORgamma UAS-luciferase reporter, 20 h; note: potency is the fitted concentration of half-maximal effect; nearly all actives have a fitted effect of over 60% in size
Target sequence (P51450 whole entry, looked up, the tested form may be a part): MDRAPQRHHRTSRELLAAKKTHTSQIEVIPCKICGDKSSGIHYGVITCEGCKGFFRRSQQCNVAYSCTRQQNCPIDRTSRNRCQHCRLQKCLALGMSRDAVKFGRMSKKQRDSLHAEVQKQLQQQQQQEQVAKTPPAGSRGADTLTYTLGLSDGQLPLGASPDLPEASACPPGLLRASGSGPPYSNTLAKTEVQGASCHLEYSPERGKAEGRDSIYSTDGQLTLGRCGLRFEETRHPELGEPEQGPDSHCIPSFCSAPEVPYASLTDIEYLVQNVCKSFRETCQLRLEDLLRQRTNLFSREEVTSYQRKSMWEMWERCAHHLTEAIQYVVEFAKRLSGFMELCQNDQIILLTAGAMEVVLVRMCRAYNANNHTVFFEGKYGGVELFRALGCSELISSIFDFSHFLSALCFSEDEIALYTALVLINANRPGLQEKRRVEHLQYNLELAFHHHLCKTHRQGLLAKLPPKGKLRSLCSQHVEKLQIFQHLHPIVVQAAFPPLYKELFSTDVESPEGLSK
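Read-out: Photinus luciferase luminescence; inhibitors lower reporter signal. Insect Schneider cells with Gal4-ROR gamma fusion under metallothionein promoter, UAS reporter; 700 uM final copper sulfate induction, 20 hr, ambient temperature.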
Numbers without * were called inactive; i = inactive; ? = inconclusive; · = no result given; [ ] = dose if it differs, or a comment. Unless noted, calls come from the whole dose curve; as a rule, active = well fitted curve in the direction sought with a large enough effect; inconclusive = small, poorly fitted or top-dose-only effect, or another doubt; inactive = no such curve, though single readings can be large; an effect the other way counts as inactive or inconclusive. % is set by controls: 0 for no effect and ±100 for the full control effect.

SMILES	TDP1 cell CPT	IL-1B inflam inh	ELG1 repair inh	VP16 counter	DT40 TDP1 no CPT	RORgamma inh
CC(=O)N1CCN(c2ccc(NC(=O)c3cc(Cl)ccc3Cl)cc2)CC1	-29.2%	-62.8*	-24.2%	-15.3%	-13.9%	12.1%[1.91 µM]
CC(C)C[C@@H](CC(=O)N[C@@H](CCC(=O)O)CC(=O)O)NC(=O)[C@@H]1CNCC[C@H]1NC(=O)C[C@H](CCCN)NC(=O)C[C@H](Cc1ccccc1)NC(=O)[C@@H]1CCCC[C@H]1N	·	·	·	-2.1%	·	-17.3%
Cc1c(CC(=O)NCCc2ccccc2)c(=O)oc2c(C)c3occ(C(C)(C)C)c3cc12	16.4µM*	·	·	·	18.4µM*	·
O=Cc1ccc2noc(-c3ccc(Cl)cc3)c2c1	?	-14.6	-6.8%	-2.9%	16.4µM*	3.5%
Cc1oc2ccc(O)c(CN3CCN(Cc4ccccc4)CC3)c2c1C(=O)Nc1cccc(Cl)c1C	16.4µM*	·	·	·	-77.4%	·
COc1ccc(-c2nc3cc(C)ccc3cc2CN(C(=O)c2cccs2)C2CC2)cc1OC	?	·	·	·	13µM*	·
O=C(NC1CCCC1)C(c1ccccc1)n1c(CSCCOc2ccccc2)nc2ccccc21 (configuration not stated)	?	23.8	·	·	16.4µM*	·
CCOC(=O)C(=CNc1ccc(C#N)cc1)C(=O)OCC	7.3%	-12.8	11.2%	-25.0%	4.3%	7.2%
Cc1ccc(S(=O)(=O)N(C)c2ccc(C(=O)N3CCCCC3)cc2)cc1	9.2µM*	19.8	?	-13.0%	?	37.4%
COc1ccc([C@H]2C[C@H](O)[C@@H](n3cc(-c4ccc(F)cc4)nn3)CN2C(=O)c2cccs2)cc1	?	-6.1	·	·	?	·
CC(=O)c1ccccc1NC(=O)c1ccc(OCc2c(C)noc2C)cc1	?	-66.4*	?	·	18.4µM*	·
O=C(CN1Cc2ccccc2OC(c2ccccc2F)C1)NC(c1ccccn1)C(F)(F)F (configuration not stated)	-5.5%[9.04 µM]	·	·	·	?	·
COC(=O)c1cc(S(=O)(=O)Nc2cc(OC)cc(OC)c2)c[nH]1	?	0.0	-4.8%	4.3%	-17.0%	3.9%
CCOC(=O)C1(CCOC)CCN(Cc2ccccc2-c2ccco2)CC1	?	13.5	-0.4%	0.9%	?	0.2%
N#Cc1c(-c2ccccc2)c(-c2ccccc2)nn(CC(=O)NNC(=O)Nc2ccc(Cl)cc2)c1=O	?	·	-1.0%	-6.0%	23.1µM*	31.5%
CN(C)c1nc(OCCNC(=O)Nc2ccc(Cl)cc2)nc(N(C)C)n1	-16.5%	2.8	7.3µM*	-5.8%	-13.8%	-2.9%
CC(=O)Oc1ccc(/C=C(\NC(=O)c2ccco2)C(=O)NCc2ccco2)cc1	5.7%	17.7	4.7%	1.7%	-6.7%	-0.4%
Oc1ccc(Br)c(CN2CCN(c3ncc(Cc4ccccc4)cn3)CC2)c1	?	-19.0	·	·	?	·
NS(=O)(=O)c1ccc(NC(=O)CSc2nc3ccccc3n2-c2ccccc2)cc1	?	-9.6	?	-1.7%	?	8.5%
COc1ccccc1NC(=O)COC(=O)c1ccc(N2CCCC2=O)cc1	-6.7%	-1.2	-10.2%	·	-7.4%	·
COc1ccc(C(=O)NCC(c2ccc(Cl)cc2)N2CCCCC2)cc1 (configuration not stated)	14.6µM*	·	·	·	11.6µM*	·
Cc1ccc(C(=O)COc2ccccc2C(=O)Nc2ccccc2)cc1	?	-7.9	-8.8%	-1.9%	?	-12.9%
Cc1cnc(CN2CCCC(C(=O)c3ccc4c5c(cccc35)CC4)C2)[nH]1 (configuration not stated)	?	-26.4	?	-26.1%	?	11.2µM*
Cc1cccc2sc(N(CCCN(C)C)C(=O)c3cc4ccccc4oc3=O)nc12	23.1µM*	0.0	?	-3.2%	?	-27.1%
Cc1ccc(-n2c(C)cc(/C=N/NC(=O)c3ccc(CN4CCOCC4)cc3)c2C)cc1	?	-3.9	-3.3%	?	?	7.94µM*
SMILES	TDP1 cell CPT	IL-1B inflam inh	ELG1 repair inh	VP16 counter	DT40 TDP1 no CPT	RORgamma inh
Cc1cccc2sc(N(CCN(C)C)C(=O)c3ccc4ccccc4c3)nc12	?	-8.6	0.0%	-3.7%	?	-21.2%
COc1ccc(NC(=S)NCCc2ccc(F)cc2)c(OC)c1	-11.7%	-8.6	0.3%	?	-17.3%	?
Cc1ccccc1-c1nc(S(=O)(=O)c2ccccc2)c(NCCN2CCOCC2)o1	?	-24.9	·	·	?	·
COc1cccc(NC(=O)c2cc3c(-c4ccc(Cl)cc4)nn(C)c3s2)c1	?	·	·	·	14.6µM*	·
O=C(c1ccco1)N1CCN(C(=S)Nc2ccccc2C(F)(F)F)CC1	-15.7%	-6.4	20.6µM*	3.1%	-4.3%	10.5%
O=C(CNCc1ccccn1)Nc1cc(S(=O)(=O)N2CCCCC2)ccc1Cl	-24.6%	85.3	?	-9.3%	-10.7%	-8.5%
CCNC(=S)Nc1nc2c(cc1C(=O)OCC)CCCC2	?	9.5	?	1.78µM*	?	0.562µM*
CC1=CC(=O)C(C(C)=Nc2ccccc2[N+](=O)[O-])C(=O)O1 (configuration not stated)	8.7%	6.8	·	·	2.6%	·
O=C(C1CCCCC1)N1C[C@@H](O)[C@H](n2cc(-c3ccc(F)cc3)nn2)C[C@@H]1c1ccccc1	?	-7.9	·	·	14.6µM*	·
Cc1cccc(C)c1NC(=O)/C(=C/c1ccco1)c1ccccc1	18.4µM*	-15.9	1.4%	12.6µM*	13µM*	?
Cc1oc(-c2ccccc2)nc1Cn1cccc1C1=NC(c2ccccc2)CO1 (configuration not stated)	?	-10.2	2.6%	?	23.1µM*	-32.8%
COC(=O)c1ccc2c(=O)n(CCCCCC(=O)N3CCN(c4cc(Cl)ccc4C)CC3)c(=O)[nH]c2c1	7.31µM*	·	·	·	5.8µM*	·
COc1ccc2nc(NC(=O)C3CC(=O)N(c4ccccc4)C3)sc2c1 (configuration not stated)	-18.3%	-57.2*	?	15.3%	?	27.1%
COC(=O)c1ccccc1NC(=S)NC(=O)c1ccc2c(c1)OCO2	?	-5.7	19.6%	?	-29.7%	4.2%
COc1ccc(CC(=O)Nc2ccncc2Cl)cc1	4.61µM*	-9.2	0.3%	3.0%	1.84µM*	3.0%
Cc1ccc2nc(N3CCN(C(=O)c4ccccc4F)CC3)c(C#N)cc2c1	?	-4.0	·	·	?	·
COc1ccc(-n2c(=O)c3sc4ccccc4c3n(Cc3ccccc3)c2=O)cc1	?	·	·	·	-25.9%	·
Cc1cccc(-c2nnc(SCCC(=O)N3CCOCC3)o2)c1	3.3%	-2.1	?	7.08µM*	4.8%	?
N#CC(=Cc1ccncc1)c1ccccc1	1.6%	-74.2*	·	·	-27.7%	·
O=C1C=C(c2ccccc2)C[C@H](c2cccs2)[C@H]1n1nnc([N+](=O)[O-])n1	6.51µM*	-73.0*	?	?	5.8µM*	?
COCCCN1C(=O)C2C(C(=O)Nc3cccc(Cl)c3)C3C=CC2(O3)C1C(=O)NC1CCCCC1 (configuration not stated)	1.6%	9.8	-0.7%	-2.9%	-0.2%	-5.8%

Screens from PubChem.
